The text below walks through data of PubChem BioAssay AID651804 (National Center for Advancing Translational Sciences (NCATS), 2012).

SMILES strings stand for the structures. In all, about 1,200 compounds went through this assay and about 20 (2%) were called active. A call without a number means that no potency is given here. About 23% were inconclusive and are not listed. The call rests on the fitted dose curve; in most records, active means well fitted inhibition curve with a large enough effect; inconclusive means small, poorly fitted or top-dose-only effect; inactive means no such curve, though single readings can be large or run the other way. Only a selection was taken, and actives are over-represented in it overall.
Potency means the concentration at half of the fitted maximal effect.

Transcriptional regulator ERG (Homo sapiens), sequence (P11308 whole entry, looked up, the tested form may be a part): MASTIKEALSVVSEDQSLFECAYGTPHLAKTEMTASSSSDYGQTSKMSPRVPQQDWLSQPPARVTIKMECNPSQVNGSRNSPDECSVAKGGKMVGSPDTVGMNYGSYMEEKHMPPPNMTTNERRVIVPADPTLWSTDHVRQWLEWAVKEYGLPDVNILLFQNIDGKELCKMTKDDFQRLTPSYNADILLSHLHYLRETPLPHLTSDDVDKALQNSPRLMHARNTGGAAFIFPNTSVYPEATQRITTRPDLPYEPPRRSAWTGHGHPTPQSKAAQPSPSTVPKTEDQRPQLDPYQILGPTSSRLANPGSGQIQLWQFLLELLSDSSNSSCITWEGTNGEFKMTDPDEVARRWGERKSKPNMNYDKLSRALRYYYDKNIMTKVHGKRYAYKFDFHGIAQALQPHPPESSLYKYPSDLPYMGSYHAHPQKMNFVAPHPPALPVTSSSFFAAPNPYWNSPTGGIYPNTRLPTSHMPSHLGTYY

The experiment concerns the target Transcriptional regulator ERG (Homo sapiens) (UniProt P11308). Briefly: qHTS for Small Molecule Inhibitors of the ERG Ets/DNA interaction: HTRF assay against cherry picks. As to conditions: His-ERG Ets domain with biotin-DNA; series mostly up to 154 µM. A digest of the protocol: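 Compounds were incubated 10 min at RT with ERG Ets domain and biotinylated DNA (each added as 200 nM solution) in pH 7.5 Tris/KCl/EDTA/DTT buffer. Binding was read as FRET (ex 320, em 615 and 665 nm) between anti-His donor and streptavidin acceptor.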
In general terms: qHTS replaces the single test concentration by a dilution series.
Regarding `Cc1cccc(NC2(C(=O)O)CCCC2)c1`, the Potency entry is “inactive”.

Consider `O=C1c2ccc3c4c(ccc(c24)C(=O)N1CCCCO)C(=O)N(CCCCO)C3=O`, for which the Potency was 20 µM (active).

As for `CC1(C)CC(=O)C(C(O)c2ccccc2)C(C)(C)N1` (configuration not stated), the Potency entry was “inactive”.

For `CCc1cccc(C)c1NC(=O)CSc1nc(C)c(C)o1`, the Potency entry is “inactive”.

For `CC(=O)Nc1cccc(NC(=O)c2ccccc2OCc2c(C)noc2C)c1`, the Potency entry is “inactive”.

Turning to `CC(=O)Nc1ccc2c(c1)NC(=O)CC2`, the Potency entry was “inactive”.

In the case of `CCCn1c(=O)c(C(=O)NNS(=O)(=O)c2ccc(C)cc2)c(O)c2ccccc21`, the Potency result was “inactive”.

Turning to `CC(C)(CNC(=O)CC1C(=O)NCCN1Cc1cccc(F)c1)N1CCOCC1` (configuration not stated), the Potency result was “inactive”.

For the molecule `CCN(CC(=O)Nc1ccccc1C(F)(F)F)C(=O)c1ccc(N2C(=O)CCC2=O)cc1`, the Potency entry is “inactive”.

Consider `Cc1cc(C)c(S(=O)(=O)N2CCN(C(=O)N3CCOCC3)CC2)c(C)c1`, for which the Potency result was “inactive”.

On to `CCCCn1c(N)c(N(CCOC)C(=O)c2ccc(S(=O)(=O)N3CCCCC3)cc2)c(=O)[nH]c1=O`, for which the Potency entry was “inactive”.

Regarding `COc1ccc(OCCCC(=O)Nc2cccc(C(C)=O)c2)cc1`, the Potency result was “inactive”.

`CC1(c2ccccc2Cl)NC(=O)N(CC(=O)Nc2ccccc2OC(F)F)C1=O` (configuration not stated): the Potency result was “inactive”.

As to `Cc1cc(C)cc(-n2ccnc2SCC(=O)Nc2ccc(C)c(Cl)c2)c1`, the Potency entry was “inactive”.

Turning to `COC(=O)Cc1ccc(NC(=S)NC(C)(C)C)cc1`, the Potency result was “inactive”.

As to `COC(=O)[C@H](Cc1ccccc1)NC(=O)C1(OC(C)=O)CC(OC(C)=O)C(OC(C)=O)C(OC(C)=O)C1` (some centres not stated), the Potency entry is “inactive”.

As for `CNC(=S)N/N=C/c1c(C)nn(-c2ccccc2)c1Cl`, the Potency result is “inactive”.

For the molecule `O=C(OCC(=O)c1c[nH]c2ccccc12)c1ccc([N+](=O)[O-])s1`, the Potency is 35.5 µM (active).

For the molecule `c1ccc(Oc2ncnc3ccccc23)cc1`, the Potency entry is “inactive”.

Consider `Cc1cccc(/C=N/NC(=O)NC23CC4CC(CC(C4)C2)C3)n1`, for which the Potency result was “inactive”.

On to `CC1(C)CC(=O)/C(=C\c2cccc([N+](=O)[O-])c2)C(C)(C)N1`, for which the Potency result was “inactive”.

As for `CCOC(=O)C1CN(S(=O)(=O)c2cc(OC)ccc2OC)C1`, the Potency entry was “inactive”.

In the case of `COC(=O)Nc1ccc(S(=O)(=O)NNC(=O)c2c(O)c3ccccc3n(C)c2=O)cc1`, the Potency result was “inactive”.

For `CC(=O)Nc1ccc(S(=O)(=O)N2CCCC(C(=O)N3CCN(c4ccccc4)CC3)C2)cc1` (configuration not stated), the Potency entry is “inactive”.

`O=C1CCN(S(=O)(=O)c2ccc(Br)cc2)CCN1`: the Potency entry was “inactive”.

With `COc1ccc(-n2c(=O)c3c4c(sc3n(Cc3ccc(C(C)(C)C)cc3)c2=O)CCC4)c(OC)c1`, the Potency entry is “inactive”.

Take `O=C(COC(=O)c1cccc(-n2cnnn2)c1)c1ccccc1`: the Potency entry is “inactive”.

Consider `OC(CN1CCCCC1)Cn1c2ccccc2c2cc(Br)ccc21` (configuration not stated), for which the Potency entry was “inactive”.

`CC(C)CCNC(=O)c1ccc2c(SCC(=O)O)c3c(nc2c1)CCCC3`: the Potency result is “inactive”.

With `Cc1cc(NC(=O)CCC(=O)N(CC(=O)NC2CCCC2)c2ccc(C)c(F)c2)no1`, the Potency result was “inactive”.

Consider `CCc1ccc(Nc2ncnc3nc[nH]c23)cc1`, for which the Potency result is “inactive”.

Take `Cc1cccc(C(=O)N[C@H](C(=O)Nc2ccc(C)c(S(=O)(=O)N(C)C)c2)C(C)C)c1`: the Potency result was “inactive”.

In the case of `CCc1ccc(NC(=O)/C(C#N)=C/c2cc3ccc(C)cc3nc2N2CCOCC2)cc1`, the Potency entry was “inactive”.

Consider `Cc1ccc(NS(=O)(=O)c2ccc(NC(=O)c3ccccc3C(=O)O)cc2)cc1C`, for which the Potency entry was “inactive”.

As to `C[C@H](NC(=O)[C@@H]1Cc2ccccc2CN1C(=O)OC(C)(C)C)C(=O)NC1CCCCC1`, the Potency entry is “inactive”.

Turning to `O=C(OCC(=O)c1ccc(Cl)s1)c1cncc(Br)c1`, the Potency result is “inactive”.

Take `O=S(=O)(NCCNS(=O)(=O)c1ccc(F)cc1)c1ccc(F)cc1`: the Potency entry is “inactive”.

As for `COc1cc(NCCCC(C)N)c2ncccc2c1` (configuration not stated), the Potency was 44.7 µM (active).

For the molecule `Nc1c2ccccc2nc2ccccc12`, the Potency was 11.2 µM (active).

With `COc1ccc(-c2n(CC(=O)OC3CC(C)CCC3C(C)C)c3ccccc3[n+]2C)cc1` (configuration not stated), the Potency result was “inactive”.

As to `Cc1ccc2c(c1)N(CC(=O)NC1CCCc3ccccc31)C(=O)CO2` (configuration not stated), the Potency result is “inactive”.

As to `CN(C)CCCNc1c2ccccc2nc2ccccc12`, the Potency entry was “inactive”.

Turning to `CC(=O)N1CCN(c2nnc(-c3ccccc3)c3ccccc23)CC1`, the Potency entry was “inactive”.

Turning to `Cc1cccc(NC(=O)c2ccccc2NC(=O)c2ccco2)c1`, the Potency entry is “inactive”.

On to `Cc1ccc(S(=O)(=O)NC2CCCC(C(=O)O)C2)cc1` (configuration not stated), for which the Potency result is “inactive”.

Regarding `Nc1cccc(N2C(=O)c3cccc4c(N)ccc(c34)C2=O)c1`, the Potency was 39.8 µM (active).

As for `CC(=O)c1ccc(OCc2ccc(Oc3c(Cl)cccc3[N+](=O)[O-])cc2)cc1`, the Potency entry is “inactive”.
